Compound activity from PubChem.
This is a sample that favours compounds with a hit; in the whole collection about 12% have one here.
USP10 inh = inhibitors of human USP10 deubiquitinase | Q14694 | purified USP10, Ub-rhodamine fluorescence, 60 min | inhibition, % at 20 µM | 47,000 compounds, 1.1% hits
USP7 inh = human USP7 deubiquitinase inhibition; inhibition, % at 20 µM; AID 1645854; 47,000 compounds, 0.3% hits; purified USP7, Ub-rhodamine cleavage fluorescence
USP8 inh = human USP8 deubiquitinase inhibition. P40818. purified USP8, Ub-rhodamine cleavage fluorescence, 30 min. inhibition, % at 20 µM. 47,000 compounds, 4.2% hits. AID 1645853
Target sequence (P40818 whole entry, looked up): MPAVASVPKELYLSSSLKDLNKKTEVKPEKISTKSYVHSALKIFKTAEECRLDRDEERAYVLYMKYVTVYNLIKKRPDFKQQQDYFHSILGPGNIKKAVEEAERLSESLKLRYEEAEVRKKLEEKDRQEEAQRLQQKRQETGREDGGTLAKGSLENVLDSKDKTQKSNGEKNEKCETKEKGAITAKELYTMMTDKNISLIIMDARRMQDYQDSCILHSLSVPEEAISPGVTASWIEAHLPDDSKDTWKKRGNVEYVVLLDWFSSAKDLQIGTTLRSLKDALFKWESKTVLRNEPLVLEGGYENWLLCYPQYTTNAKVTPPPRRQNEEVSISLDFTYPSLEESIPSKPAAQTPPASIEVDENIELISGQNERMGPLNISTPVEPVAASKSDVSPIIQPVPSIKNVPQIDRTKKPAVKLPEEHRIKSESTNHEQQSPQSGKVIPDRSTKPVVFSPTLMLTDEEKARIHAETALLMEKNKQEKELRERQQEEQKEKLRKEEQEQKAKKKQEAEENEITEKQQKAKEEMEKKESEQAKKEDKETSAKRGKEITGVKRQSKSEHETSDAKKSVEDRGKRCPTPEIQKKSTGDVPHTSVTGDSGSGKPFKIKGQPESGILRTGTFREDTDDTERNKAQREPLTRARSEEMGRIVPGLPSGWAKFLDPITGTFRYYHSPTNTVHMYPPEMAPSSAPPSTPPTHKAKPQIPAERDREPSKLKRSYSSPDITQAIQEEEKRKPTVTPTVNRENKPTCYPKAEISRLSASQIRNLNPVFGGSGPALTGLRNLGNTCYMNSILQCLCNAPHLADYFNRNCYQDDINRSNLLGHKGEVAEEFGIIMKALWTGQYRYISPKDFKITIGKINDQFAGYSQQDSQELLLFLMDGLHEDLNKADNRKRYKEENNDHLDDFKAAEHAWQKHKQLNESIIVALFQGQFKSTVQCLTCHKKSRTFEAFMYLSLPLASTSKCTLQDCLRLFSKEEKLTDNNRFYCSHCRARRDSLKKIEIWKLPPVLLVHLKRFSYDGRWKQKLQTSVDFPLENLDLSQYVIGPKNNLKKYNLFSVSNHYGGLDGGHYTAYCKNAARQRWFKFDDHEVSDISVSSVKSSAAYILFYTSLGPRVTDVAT
UCHL1 block = inhibitors of human UCHL1 deubiquitinase. P09936. purified UCHL1, Ub-rhodamine cleavage fluorescence. inhibition, % at 20 µM. 47,000 compounds, 0.2% hits
USP17 block = human USP17-like deubiquitinase inhibition; purified USP17, Ub-rhodamine cleavage fluorescence, 3 h; inhibition, % at 50 µM; 47,000 compounds, 6.5% hits; AID 1645855
USP30 inh = human USP30 deubiquitinase inhibition | AID 1645860 | inhibition, % at 25 µM | 47,000 compounds, 5.3% hits | purified USP30, Ub-rhodamine cleavage fluorescence
Of the large screens only hits and unclear results are named; the others gave an inactive call. No stated cut-off is given here; in the data, active means inhibition above about 30%; inactive means the rest.

COc1cc2c(cc1OC)C1CC3=C(CCCN3)C(=O)N1CC2 (centres undefined)	none
Nc1ncncc1-c1noc([C@@H]2CCCN2Cc2cnc3ccccc3c2)n1	none
CCn1cnc2cc(NCc3cccc(OC)c3O)ccc21	USP8 inh 40.1
O=C(COc1ccc(N2CC(C(=O)NCc3ccc4c(c3)OCO4)CC2=O)cc1)Nc1ccc(F)cc1 (centres undefined)	USP10 inh 49, USP8 inh 53, USP17 block 57, USP30 inh 57
Cn1c(COc2ccccc2)nnc1SCC(=O)Nc1ccc(N2CCOCC2)cc1	USP30 inh 31
COc1ccccc1Nc1ncc(C(=O)NCc2ccc(F)cc2)c2ccccc12	USP8 inh 71, USP17 block 35
CC(=O)c1ccc(NC(=O)C[n+]2cc(-c3ccc(Cl)cc3)n3c2CCC3)cc1	USP17 block 67
Cc1ccc2[nH]c3c(=O)n(CCC4=CCCCC4)cnc3c2c1	USP8 inh 31
O=C(c1cnc2n1CC(c1cccc(C(F)(F)F)c1)CC2)N1CCNCC1 (centres undefined)	USP30 inh 30
CN(C)C(CNC(=O)c1ccco1)c1cccnc1 (centres undefined)	none
COc1ccc(S(=O)(=O)Nc2ccc3c(c2)N(C(C)=O)CC3)cc1OC	none
CC(C)c1ccc(/C=C/C(=O)N2CCc3ccccc3C2)cc1	USP8 inh 69, USP17 block 54, USP30 inh 36
Cc1ccc(NC(=O)Cn2c3ncccc3c(=O)n2-c2cccc(Cl)c2)cc1	none
COc1cc(OC)c(NC(C)C(=O)Nc2ccc3c(c2)OCO3)cc1Cl (centres undefined)	USP8 inh 37
O=C(CNC(=O)c1cc2ccccc2o1)Nc1cccc(F)c1	USP30 inh 46
COc1ccc(NC(=O)c2nnn(-c3ccc(F)cc3)c2C)cc1	USP17 block 48
CSc1ccc(Cl)c(C(=O)N2CCc3c(c(-c4nc(C)no4)nn3C)C2)c1	none
Cc1nc2sc(C(=O)Nc3ccccc3Br)c(N)c2c(C)c1C	USP17 block 46, USP30 inh 51
CCOc1cc2[nH]c(=O)n(CCCC(=O)NCc3ccco3)c(=O)c2cc1OCC	USP17 block 33.3
O=C(C1Cn2ccnc2C2(CCN(Cc3ccccc3)CC2)O1)N1CCCCC1 (centres undefined)	none
O=C(CSc1nccn1-c1cccc(C(=O)Nc2ccccc2)c1)Nc1ccccc1F	USP8 inh 51
O=C(c1[nH]nc2c1COc1ccccc1-2)N1CCN(c2ncccn2)CC1	none
COc1ccc(S(=O)(=O)Nc2ccc(Cc3ccncc3)cc2)c2ccccc12	USP8 inh 43
O=C(NCc1ccccc1Cl)C1CCN(c2ccc(-c3ccccc3)nn2)CC1	USP10 inh 30, USP8 inh 47, USP30 inh 41
NC(=O)c1ccc(NC(=O)CCCC2=NS(=O)(=O)c3ccccc3N2)cc1	none
COc1ccc(/C=C2\CC(=O)c3ccccc3C2)c(OC)c1	none
O=C(c1ccc2c(c1)OCO2)N(CC1CC1)C1CCN(CCc2cccs2)CC1	none
O=C(Cn1c(=O)n(CCC(=O)NC2CCCC2)c(=O)c2ccccc21)NCc1ccccc1Cl	none
Cn1c(SCC(=O)Nc2ccc(OC(F)(F)F)cc2)nnc1-c1ccco1	none
COc1ccccc1NC(=O)CN1C(=O)C(O)(c2cccc(F)c2)c2ccccc21 (centres undefined)	none
Cn1cc(S(=O)(=O)Nc2ncn(Cc3cccc(Cl)c3)n2)cn1	none
CN1c2ccc(Cl)cc2-c2nc(SCC(=O)Nc3ccc(F)cc3)ncc2S1(=O)=O	USP8 inh 50
COc1ccccc1NC(=O)c1cc(-c2ccccn2)nc2ccccc12	USP17 block 59
N#Cc1c(-c2ccc(F)cc2)c2c([nH]c1=O)-c1ccccc1OC2	USP8 inh 65.1
COc1ccccc1CNC(=O)CN1CC(C)Sc2ccccc21 (centres undefined)	none
COc1ccc(C2c3c(-c4ccccc4O)n[nH]c3C(=O)N2Cc2ccco2)cc1OC (centres undefined)	none
N#Cc1ccccc1NC(=O)COC(=O)C(Cc1c[nH]c2ccccc12)NC(=O)c1ccc(Cl)cc1 (centres undefined)	none
CC1(C)CCCC2=C1CC(C)(C)C(N(C(=O)/C=C/C(=O)O)c1ccccc1)C2 (centres undefined)	USP10 inh 34, USP8 inh 59, USP17 block 77, USP30 inh 75
Cn1c(CN2CCOCC2)nnc1SCC(=O)Nc1ccc(F)cc1	none
CC1CCN(S(=O)(=O)c2ccc(C(=O)Nc3ccc(S(N)(=O)=O)cc3)cc2)CC1	USP30 inh 68
COc1cccc(NC(=O)C2C3C=CC4(O3)C2C(=O)N(CCc2ccc(Cl)cc2)C4C(=O)NC2CCCCC2)c1 (centres undefined)	USP10 inh 35, USP8 inh 50
COc1ccc(-n2nnc(C(=O)Nc3ccc(F)cc3)c2C)cc1	USP17 block 50
N#C/C(=C/c1ccc(C(=O)O)cc1)c1nnc2n1CCCCC2	none
Cc1ccccc1NC(=O)CSc1nccn(-c2ccc(F)c(F)c2)c1=O	none
CCc1noc(-c2ccc(=O)n(CC(=O)Nc3ccccc3)c2)n1	USP30 inh 38
O=C(CN(Cc1ccc(Cl)cc1)S(=O)(=O)c1ccc(Cl)cc1)N1CCOCC1	USP30 inh 63
CCc1ccc(S(=O)(=O)c2cnc3ccc(C)cc3c2N2CCCCC2)cc1	none
COCCN1C(=O)c2ccccc2C(C(=O)Nc2cccc(C(C)=O)c2)C12CCCCC2 (centres undefined)	none
CCOc1cc2[nH]c(=O)n(Cc3cccnc3)c(=O)c2cc1OCC	USP30 inh 32.9
O=C(Nc1ccc(Cl)cc1)C1CCN(c2nc3nc[nH]c(=O)c3s2)CC1	none
CC1(C(=O)NCc2ccccc2)Cn2cnc(C(=O)NC3CCCC3)c2C(=O)N1C1CC1 (centres undefined)	none
O=C(CSCc1ccccc1)Nc1nnc(C23CC4CC(CC(C4)C2)C3)s1	none
COc1ccc(-c2nn(-c3ccccc3)cc2C(=O)Nc2ccc(N3CCOCC3)cc2)cc1	USP8 inh 61
Cc1ccc(-c2nn(-c3ccccc3)c3[nH]c(=O)c(CNCc4ccccc4)cc23)cc1	USP8 inh 55.8
CCOc1ccc(-n2c(Cc3cc(=O)[nH]c(=O)[nH]3)nnc2SCc2c(F)cccc2Cl)cc1	none
O=C(Nc1nc2c(s1)CN(C(=O)/C=C/c1ccco1)CC2)C1CCCO1 (centres undefined)	USP8 inh 41
O=C(/C=C/c1ccc(Cl)cc1)Nc1cccc(-c2nc3ncccc3o2)c1	none
Cc1ccc(NC(=O)N2CCCn3c(nc4ccccc43)C2)cc1	none
CC(=O)c1ccc(NC(=O)c2ccc3nncn3c2)cc1	none
COC1=CC(=O)c2c(O)c3c(c(C)c2C1=O)C[C@@]1(O)[C@H](O[C@H]2CC[C@H](O[C@H]4C[C@@](C)(O)[C@H](OC(=O)c5c(C)ccc(C)c5O)[C@H](C)O4)[C@@H](C)O2)C(=O)C(C(C)=O)=C(O)[C@@]1(O)C3=O	USP7 inh 55, UCHL1 block 58
COc1ccc2ncc3c(-c4ccc(C)cc4)nn(-c4ccc(F)cc4)c3c2c1	USP17 block 57
COc1ccc2[nH]c3c(=O)n(CCN4CCCC4)cnc3c2c1	none
